# Values joined by “and” are separate entries in the source; they are usually repeats but may differ in a detail not shown here. Equal values may be shown once. Out of some 16,000 compounds screened, about 5,700 (36%) were called active. Inconclusive results (about 24%) are left out. This is one part of the list. Unmarked numbers belong to inactive results. The call rests on the fitted dose curve; in most records, active means well fitted curve in the direction sought with a large enough effect; inconclusive means small, poorly fitted or top-dose-only effect, or effect the other way; inactive means no such curve, though single readings can be large or run the other way.
# Target: Cytochrome P450 1A2 (Homo sapiens) (UniProt P05177)
# Sequence (P05177 whole entry, looked up): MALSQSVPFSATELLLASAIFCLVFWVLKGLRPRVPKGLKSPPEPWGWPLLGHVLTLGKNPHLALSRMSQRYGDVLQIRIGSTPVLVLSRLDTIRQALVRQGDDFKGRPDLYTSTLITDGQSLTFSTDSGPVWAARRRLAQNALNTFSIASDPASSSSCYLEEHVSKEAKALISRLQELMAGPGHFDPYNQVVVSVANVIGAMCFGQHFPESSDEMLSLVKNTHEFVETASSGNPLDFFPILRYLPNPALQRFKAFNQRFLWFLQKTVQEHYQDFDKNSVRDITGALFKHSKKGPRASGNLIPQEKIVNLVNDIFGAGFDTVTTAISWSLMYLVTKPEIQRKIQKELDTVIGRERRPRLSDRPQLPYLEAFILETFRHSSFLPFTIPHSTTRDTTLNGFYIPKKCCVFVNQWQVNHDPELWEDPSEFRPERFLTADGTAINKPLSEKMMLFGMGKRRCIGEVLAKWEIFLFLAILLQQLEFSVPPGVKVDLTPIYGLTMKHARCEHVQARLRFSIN
# Assay: Cytochrome panel assay with activity outcomes
# Details: recombinant CYP, pro-luciferin dealkylation, luminescence, p450-cyp1a2; series mostly up to 57.1 µM
# On the % scale 0 is the no-effect control and ±100 the full control effect.
Structure (SMILES),AC50,"activity, negative = inhibition"
CCCN1C(=O)C2(/C(=C(\O)c3ccc4c(c3)OCCO4)C(=O)C(=O)N2CCCOC)c2ccccc21 (configuration not stated),inactive,–
CC(=O)N1CCC2(CC1)CCN(C(=O)Nc1cccc(F)c1)CC2,inactive,–
CCOc1ccc(N2C(=O)CN=C2Nc2ccccc2Cl)cc1,inactive,–
O=c1cnc2cncnc2n1Cc1ccccc1,25.1 µM (active),–
Cc1cc(C(=O)O)c(=O)[nH]c1C,inactive,–
COc1c(N2CCN(C(=S)Nc3ccc(F)cc3)C(C)C2)c(F)cc2c(=O)c(C(=O)O)cn(C3CC3)c12 (configuration not stated),inactive,–
C[C@@]1(C(=O)O)CCC[C@@H]1C(=O)O,–,-9.8% [at 2.29 µM]
O=C(c1cccc(F)c1)N1CCC2(CC1)CN(c1ccc(-c3ccccc3)cc1)C2,inactive,–
Cc1c(NC(=O)Cn2ccc([N+](=O)[O-])n2)c(=O)n(-c2ccccc2)n1C,inactive,–
COCC(=O)N1CCC2(CCCN(Cc3ccccc3)C2)CC1,inactive,–
O=c1n(-c2ccccc2)c(=O)n2n1CC[C@H]1/C(=N\OC[C@@H](O)COCc3ccco3)[C@H]3O[C@@H]3[C@@H](O)[C@@H]12,–,-3.26% [at 11.4 µM] and -7.74% [at 11.4 µM]
Cc1ccc(NC(=O)/C(=C/c2cccc([N+](=O)[O-])c2)NC(=O)C2CCCCC2)c(C)c1,inactive,–
COc1ccc2cc(CCC(C)=O)ccc2c1,0.398 µM (active),–
Cc1noc(C)c1-c1cc(NCc2cccs2)ncn1,0.794 µM (active),–
N/C(=N\OC(=O)c1cc(-c2ccccc2)nc2ccccc12)c1ccc(Cl)cc1,11.2 µM (active),–
COc1cccc(Cn2c(=O)c(-c3cccc(C#N)c3)nc3cnc(N4CCN(C)CC4)nc32)c1,inactive,–
CN(C(=O)Cn1nnc(-c2cccc(C(F)(F)F)c2)n1)C1CCCCC1,inactive,–
COc1ccc(C2C(=O)N(C3CCCCCC3)CC(=O)N2Cc2ccccc2)cc1OC (configuration not stated),inactive,–
O=C(CSc1ccccn1)Nc1nc2ccc(Br)cc2s1,2.51 µM (active),–
Cc1scc2c1N(C(=O)CN1CCN(C)CC1)c1ccccc1NC2=O,inactive,–
CCC/C=C(\CCC)C(NS(=O)(=O)c1cccs1)c1ccc(C(=O)OC)cc1 (configuration not stated),12.6 µM (active),–

Structure (SMILES),AC50,"activity, negative = inhibition"
CCc1nc2cc(CC(=O)O)ccc2o1,inactive,–
COc1ccc(O[C@H]2C=C[C@@H](c3ccccc3)O[C@H]2COC(=O)CC/C(C)=N\O[C@@H](C)c2cn([C@H](CO)Cc3ccccc3)nn2)cc1,–,-0.286% [at 11.4 µM] and -5.55% [at 11.4 µM]
Cc1ccc(C(N)=Nc2ccccc2)cc1,–,-14.7% [at 11.4 µM]
O=C(Nc1cccnc1)c1ccc(COc2cc(Cl)ccc2Cl)o1,0.794 µM (active),–
Cc1nc(C(=O)Nc2ccc(Cl)cc2Cl)nn1-c1cc(OC(C)C)c(Cl)cc1Cl,inactive,–
CCCCCC(=O)N1CCCC(c2nc(-c3ccc(OC)cc3)no2)C1 (configuration not stated),3.16 µM (active),–
Cc1ccccc1NC(=O)c1cccc2nc3ccccc3nc12,2 µM (active),–
Cc1ccc(CNC(=O)CN2C(=O)COc3ccc(C)cc32)cc1,3.16 µM (active),–
COc1ccc2[nH]cc(CCNc3cc(-c4ccoc4)ncn3)c2c1,0.631 µM (active),–
Nc1ccc(CCNc2ncnc3c2ncn3[C@@H]2O[C@@H](CO)[C@H](O)[C@@H]2O)cc1,inactive,–
CC(C)(C)OC(=O)N1CCCC1C(=O)NCCc1ccccc1 (configuration not stated),inactive,–
C#C[C@@]1(O)CC[C@@H]2[C@@H]3CCC4=CC(=O)CC[C@@H]4[C@H]3CC[C@]21C,–,-14.1% [at 25.6 µM]
CCOC(=O)CCCNC(=O)CCCNC(=O)C(c1ccccc1)c1ccccc1,inactive,–
COc1ccc2[nH]cc(CCNc3ncnc4ccc(-c5ccc6c(c5)OCO6)cc34)c2c1,0.631 µM (active),–
O=C(Nc1cccn(Cc2ccc(F)cc2)c1=O)NC1CCCCC1,22.4 µM (active),–
Cc1cc(-c2ccc(/C=N/n3cnnc3)o2)c([N+](=O)[O-])cc1C,0.316 µM (active),–
CCc1cc2c(nc1CC)CCN(CC/C(C)=N/O[C@@H](C)c1cn([C@@H]3COC[C@@H]3O)nn1)C2,–,-1.13% [at 11.4 µM]
CCN(CC)C[C@@H](O)c1ccc2ccc3ccccc3c2c1,0.794 µM (active),–
CC(C)(C)NC(=S)Nc1ccc(Nc2ccccc2)cc1,14.1 µM (active),–
COc1nc(C)nc(Cl)c1NC1=NCCN1,inactive,–
CC1CC2(CCCCC2)N2C(=O)C(=O)c3cccc1c32 (configuration not stated),2.24 µM (active),–

Structure (SMILES),AC50,"activity, negative = inhibition"
Cc1nn(C(=O)CN2C(=O)c3ccccc3C2=O)c(C)c1Br,inactive,–
COc1ccc(C(=S)Nc2ccccc2)cc1,0.631 µM (active),–
COC(=O)[C@@]1(Cc2ccc(OC)cc2)[C@H]2c3cc(C(=O)N4CCCC4)n(CCc4c[nH]c5ccc(O)cc45)c3C[C@H]2CN1C(=O)c1ccccc1,inactive,–
NCc1nnn(Cc2ccccc2)c1N,–,2.27% [at 11.4 µM]
CSc1nnc(-c2ccc(Cl)cc2Cl)o1,2.51 µM (active),–
CCc1ccc2[nH]c(O)c(N=Nc3nc(-c4ccccc4)cs3)c2c1,10 µM (active),–
N=C(N)c1ccccc1,inactive,–
FC(F)(F)c1ccccc1-c1nc(N2CCNCC2)c2ccccc2n1,10 µM (active),–
CNC(=O)[C@@H]1O[C@@H](n2cnc3c(NCc4cccc(I)c4)ncnc32)[C@H](O)[C@@H]1O,inactive,–
CC(=O)c1sc(N)c(C(=O)OC(C)C)c1C,3.55 µM (active),–
COc1ccc(N2C(=O)CCC(C(=O)Nc3ccccn3)C2c2ccc(OC)c(OC)c2)cc1 (configuration not stated),inactive,–
COc1ccc(C(=O)NC(=S)NCc2ccccc2)cc1,3.16 µM (active),–
Cc1cc(Cl)ccc1OC(C)C(=O)Nc1ccc(S(=O)(=O)Nc2cnc3ccccc3n2)cc1 (configuration not stated),inactive,–
N=C(N)S[C@H]1c2ccccc2-c2cc([N+](=O)[O-])ccc21,0.158 µM (active),–
CCc1nnc(NC(=O)CCC(=O)N2CCN(c3ccccn3)CC2)s1,inactive,–
Clc1ccccc1NN(Cc1ccccn1)c1ccccc1Cl,–,-22.4% [at 2.29 µM]
Cc1cc(OC(=O)c2ccccc2Cl)cc(=O)n1C,3.55 µM (active),–
COc1cccc(Cn2c(=O)c(-c3cc(F)cc(F)c3)nc3cnc(N(C)C)nc32)c1,inactive,–
COc1ccc(-c2nn3cnnc3s2)cc1OC,20 µM (active),–
Cc1cc(Cc2cc(C)cc(C(C)(C)C)c2O)c(O)c(Cc2cc(C)cc(C(C)(C)C)c2O)c1,–,-15.6% [at 2.29 µM]
